An excerpt weighted towards active compounds, which were near 2.4% of everything screened.
GLP1R cytotox: qHTS of GLP-1 Receptor Inverse Agonists: Cytotox Screen; HEK293 cAMP-luciferase reporter cells, luminescence, 24 h; Potency, µM (doses to about 38.3 µM), without a hit: top-dose activity change, negative = inhibition, hits mostly inhibitors; hit rate 0.13% among 410,000;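 note: loss of luciferase light is scored as toxicity; potency is the fitted concentration of half-maximal effect; % is set by controls: 0 for no effect and ±100 for the full control effect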
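To flag toxic compounds, the library was rerun on cells for 24 hr at 37 deg C and 5% CO2. Viability-linked luminescence was captured 12 min after adding luciferase detection reagent.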
TRHR enhancer-1: qHTS for Small Molecule Agonists and Allosteric Enhancers of Human TRH Receptor: Primary Screen for Enhancers; Thyrotropin-releasing hormone receptor (Homo sapiens), P34981; TRHR cells, fluo-8 calcium fluorescence, EC20 TRH enhancement; enhancement, % at 2 µM; hit rate 0.66% among 360,000; in the data active = enhancement above about 30%; note: 0% is about no effect
Target sequence (P34981 whole entry, looked up): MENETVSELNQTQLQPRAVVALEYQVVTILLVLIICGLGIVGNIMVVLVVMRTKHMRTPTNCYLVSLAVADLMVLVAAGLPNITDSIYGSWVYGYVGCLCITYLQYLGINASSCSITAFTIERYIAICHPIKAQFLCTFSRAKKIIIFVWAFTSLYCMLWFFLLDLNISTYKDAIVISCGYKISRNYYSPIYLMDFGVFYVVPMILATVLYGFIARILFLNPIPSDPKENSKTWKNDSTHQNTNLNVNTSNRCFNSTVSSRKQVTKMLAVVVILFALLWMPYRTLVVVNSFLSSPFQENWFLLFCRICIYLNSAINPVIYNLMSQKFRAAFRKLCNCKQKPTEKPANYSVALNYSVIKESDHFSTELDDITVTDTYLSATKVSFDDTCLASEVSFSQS
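Enhancer read-out: after compound pinning and an initial kinetic agonist-mode read, an EC20 of TRH (10 nM final) was injected and fluo-8 calcium signal (Ex 480/Em 530) followed at 1 s/cycle for 100 cycles in TRHR-expressing cells.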
PTHR1 agonist: qHTS for PTHR1 Agonists: Primary Screen | Parathyroid hormone/parathyroid hormone-related peptide receptor (Homo sapiens), Q03431 | HEK293 GP2 PTHR1 cells, GloSensor cAMP luminescence, 1 h | hit rate 0.075% among 410,000 | Potency, µM (highest dose often 115 µM), for inactives: top-dose activation, most hits filed as activators; note: potency is the fitted concentration of half-maximal effect; nearly all actives have a fitted effect of over 55% in size
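HEK-293-derived GP2 cells expressing PTHR1 and a GloSensor cAMP reporter, 3,000/well, plated overnight, given luciferin plus IBMX (each 0.5 mM as added) for 1 h at 37 °C, then compound for 1 h at 37 °C. Luminescence was read after 15 min at room temperature.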
GLP1R ag: qHTS of GLP-1 Receptor Agonists. Glucagon-like peptide 1 receptor (Homo sapiens), P43220. HEK293 GLP-1R CRE-luciferase, luminescence, 4-6 h; cells express a hypersensitive GLP-1R form. Potency, µM (series often up to 45.6 µM), without a hit: top-dose activation, most hits filed as activators. hit rate 0.007% among 380,000; note: potency is the fitted concentration of half-maximal effect; % of control where 0% means no effect
TRHR agonist-1: qHTS for Small Molecule Agonists and Allosteric Enhancers of Human TRH Receptor: Primary Screen for Agonists | Thyrotropin-releasing hormone receptor (Homo sapiens), P34981 | TRHR cells, calcium flux fluo-8, FDSS agonist mode | activation, % at 2 µM | hit rate 0.18% among 360,000; in the data active = activation above about 30%; note: 0% is about no effect
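Read-out: compound-evoked intracellular calcium rise in TRHR cells, fluo-8 dye, kinetic FDSS fluorescence at 1 s/cycle following a 10-cycle baseline. Cells cultured overnight before dye loading (30 min–1.5 h, RT).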
GLP-1R inv ag: qHTS of GLP-1 Receptor Inverse Agonists (Inhibition Mode) | HEK293 GLP-1R CRE-luciferase, luminescence, 24 h; GLP-1R form is constitutively active | AID 624417, 2012 | Potency, µM (doses to about 38.3 µM), for inactives: top-dose activity change, negative = inhibition, actives largely listed as inhibitors | hit rate 1.6% among 410,000; note: potency is the fitted concentration of half-maximal effect; % is set by controls: 0 for no effect and ±100 for the full control effect; nearly all actives have a fitted effect of over 55% in size
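Inverse agonism was detected as reduced cAMP-driven luciferase luminescence after 24 h compound treatment. The cells were HEK293 clones expressing constitutively active human GLP-1R with the reporter. Reporter-only and GPR119 cell lines served as counterscreen controls.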
TRHR enhancer-2: qHTS for Small Molecule Agonists and Allosteric Enhancers of Human TRH Receptor: Confirmation Screen for Enhancers | shares compounds with TRHR enhancer-1 | TRH receptor cell assay, enhancer confirmation qHTS | activity change, negative = inhibition, % at 46.1 µM | 970 tested, under 10 active | AID 493076, 2011;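 note: compound effect scored on response to added TRH at EC20 of 10 nM; 0% is about no effect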
TRHR agonist-2: qHTS for Small Molecule Agonists and Allosteric Enhancers of Human TRH Receptor: Confirmation Screen for Agonists; Potency, µM (top dose mostly 46.1 µM), for the others: top-dose activation, hits mostly activators; hit rate 8% among 970; TRHR-expressing cells, agonist activation read-out; shares compounds with TRHR enhancer-1; note: potency is the fitted concentration of half-maximal effect; 0% is about no effect; nearly all actives have a fitted effect of over 75% in size
The depositor's hits bear a star; i = inactive; u = inconclusive; x = not tested or not shown; [ ] = remark or other dose. Unless noted, calls come from the whole dose curve; as a rule, active = well fitted curve in the direction sought with a large enough effect; inconclusive = small, poorly fitted or top-dose-only effect, or another doubt; inactive = no such curve, though single readings can be large; an effect the other way counts as inactive or inconclusive.

SMILES | GLP1R cytotox | TRHR enhancer-1 | PTHR1 agonist | GLP1R ag | TRHR agonist-1 | GLP-1R inv ag | TRHR enhancer-2 | TRHR agonist-2
CCN(c1cccc(C)c1)S(=O)(=O)c1cnc[nH]1 | -14.8% | 4.8 | i | -4.4% | -0.2 | -4.6% | x | x
Fc1cccc(Cc2c(-c3cccc(Br)c3)nc3ccc(Br)cn23)c1 | -11.3% | x | -12.6% | 8.3% | x | u | x | x
Cc1ccc(-c2csc3ncnc(N4CCN(Cc5ccccc5)CC4)c23)cc1 | 3.5% | 53.9* | i | -2.2% | 0.5 | -4.5% | -3.1 | -0.7%
COc1ccc(C(=O)NC2CC2)cc1OC1CCN(C(C)CSC)CC1 (configuration not stated) | 1.4% | 2.1 | -11.7% | -6.2% | 26.4 | 18.1% | -5.3 | 5.5%
COc1ccc2c(C#N)c3ccccn3c2c1 | i | 47.2* | -7.1% | 16.5% | 9.8 | u | -9.6 | u
Cn1nnnc1SCC(=O)NNC(=O)c1ccc(F)cc1 | 15.9% | 44.5* | -3.5% | -7.0% | 0.8 | 1.2% | -6.2 | -0.6%
Cc1ccc2cc(NC(=O)c3ccccc3C)ccc2n1 | 13.4% | 49.6* | -13.0% | 19.7% | 0.1 | 53.4% | 2.2 | 0.9%
CCCc1nnc(NC(=O)CN2CCN(C)CC2)s1 | -2.4% | -5.3 | i | -1.5% | 0.4 | 1.4% | x | x
COc1ccc(C(=O)NNc2ccccc2)cc1 | 17.1% | -3.4 | i | -18.4% | 0.2 | u | x | x
S=c1nc(-c2sccc2OCc2ccc(Cl)cc2Cl)[nH][nH]1 | 5.2% | 50.5* | -26.4% | 4.9% | -0.4 | -20.0% | u | 1.0%
O=c1cc(N2CCOCC2)c2ccccc2o1 | 6.6% | -9.1 | i | -1.6% | 0.1 | 2.7% | x | x
COc1cc(/C=C(\C#N)C(=O)NCCc2ccccc2)cc(OC)c1O | -4.7% | 11.7 | i | -0.6% | 56.0* | -10.2% | 6.8 | 20.6µM*
Cc1ccc(C)c(C2=CSC3=NCCN23)c1 | -0.7% | 67.6* | i | -32.9% | -2.1 | u | -3.7 | 0.8%
Cc1ccccc1NC(=S)N(CCN(C)C)C(C)c1cccnc1 (configuration not stated) | -16.1% | 43.1* | i | 0.3% | 0.1 | -7.9% | -8.7 | -0.7%
CC(C)=C1CCC(C)CC1=NNC(N)=S (configuration not stated) | u | x | -19.7% | 5.0% | x | u | x | x
O=C(CSc1nnc(-c2ccc(S(=O)(=O)N3CCCC3)cc2)o1)NCC1CCCO1 (configuration not stated) | -0.3%[7.66 µM] | 0.7 | i | 2.5% | 1.0 | 1.2%[7.66 µM] | x | x
O=C(CNC(=O)c1ccccc1)NC1(C(=O)NC2CCCCC2)CCCCC1 | -3.5% | 53.4* | -32.4% | 3.5% | 0.7 | -26.4% | -15.6 | -0.5%
CCOc1ccc(/C=C2\SC(=S)N(CCC(=O)Nc3ccc(C(=O)O)cc3)C2=O)cc1 | -9.0% | -1.8 | -30.1% | 5.3% | -1.1 | 15.7% | x | x
Cc1cccc(NC(=O)COc2ccc(Br)cc2/C=N/O)c1 | 9.3% | 42.6* | -44.0% | 8.3% | -1.0 | u | -7.1 | 2.3%
